Screening results from PubChem BioAssay.
NOMO-1 viab: STK33 inhibitor candidate reducing NOMO-1 cell viability; NOMO-1 AML viability, CellTiter-Glo luminescence, 72 h; inhibition, % (test concentration not listed); 37,000 tested, 7.5% active; in the data active = inhibition above about 80%
YB-1 expr inh: YB-1 expression inhibition; 30,000 tested, 0.37% active; U2OS, qRT-PCR YB-1 vs CDIP delta delta Cp, 16 h; hits give high values; zero = DMSO, each unit about twofold; AID 434959; delta delta Cp (YB-1 minus CDIP) (test concentration not listed);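 active = delta delta Cp rounded down to an integer at or above 3, about 3 SD of DMSO wells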;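 note: higher means less YB-1 transcript or more CDIP transcript relative to DMSO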
PD-1 reverse act: activators reversing PD-1 mediated T-cell inhibition. activation, % (no concentration beside the values). primary human CD4 T cells, PD-L1 beads, CellTiter-Glo 96 h. 29,000 tested, under 10 active; call rule not given here
Hedgehog inh: blocks Sonic Hedgehog signaling; Shh-LIGHT2 Gli-luciferase reporter, 30 h; inhibition, % (test concentration not listed); 22,000 tested, 2.1% active;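 active = mean inhibition across valid replicates above about 65%, limit read from the data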;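 note: pathway switched on by Shh-conditioned medium diluted 1 in 25 in low serum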
MITF inh: inhibitors of MITF; TRPM1 promoter luciferase, luminescence, 24 h; inhibition, % (test concentration not listed); 37,000 tested, 0.28% active; in the data active = inhibition above about 85%;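 note: human melanocyte line stably carrying TRPM1 promoter luciferase reporter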
Large screens that a line does not name were inactive. Compounds with a hit are over-represented: about 7.4% of the library has one in this group of screens.

C[C@@H]1CN([C@@H](C)CO)C(=O)c2cc(NC(=O)Nc3ccc(C(F)(F)F)cc3)ccc2O[C@H]1CN(C)Cc1ccc2c(c1)OCO2	none (no result: Hedgehog inh)
COc1ccc(C2C3=C(CC(C)(C)CC3=O)Nc3ccccc3N2C(C)=O)cc1COc1ccc(F)cc1 (centres undefined)	none (no result: YB-1 expr inh, Hedgehog inh)
COc1cc(-c2coc3cc(OCc4ccccc4)c(OC)c(O)c3c2=O)cc(O)c1OC	none (no result: PD-1 reverse act)
CC(C)(C)c1ccc(S(=O)(=O)CC(O)CSc2nc3c(cc2C#N)CCCC3)cc1 (centres undefined)	none (no result: YB-1 expr inh, Hedgehog inh)
C[C@H]1CN([C@@H](C)CO)C(=O)Cc2cc(NC(=O)c3ccncc3)ccc2O[C@H]1CN(C)Cc1ccc(-c2ccccc2)cc1	NOMO-1 viab 89 (no result: PD-1 reverse act)
C[C@H](CO)N1C[C@H](C)[C@H](CN(C)Cc2ccc(Cl)c(Cl)c2)Oc2ccc(NC(=O)Nc3ccc(C(F)(F)F)cc3)cc2CC1=O	NOMO-1 viab 124
C[C@@H]1CN([C@@H](C)CO)C(=O)c2cc(NS(=O)(=O)c3cccs3)ccc2O[C@@H]1CN(C)Cc1ccc(C(=O)Nc2ccccc2N)cc1	NOMO-1 viab 111 (no result: Hedgehog inh)
C[C@H]1CN([C@@H](C)CO)C(=O)Cc2cc(NC(=O)Nc3ccc4c(c3)OCO4)ccc2O[C@H]1CN(C)S(=O)(=O)c1ccc(F)cc1	NOMO-1 viab 128 (no result: PD-1 reverse act)
C[C@@H]1CN([C@H](C)CO)C(=O)c2cc(NC(=O)Nc3ccccc3)ccc2O[C@@H]1CN(C)CC1CCCCC1	none (no result: Hedgehog inh)
C[C@H](CO)N1C[C@H](C)[C@H](CN(C)Cc2ccc(Oc3ccccc3)cc2)Oc2ccc(NS(=O)(=O)c3ccc(F)cc3)cc2C1=O	none
O=C(O)CC1CCC(CC(O)/C=C\C/C=C\CCCCCO)O1 (centres undefined)	NOMO-1 viab 117
O=C(C/C(=C1/Cc2ccccc2C1=O)c1ccccc1)c1ccccc1	NOMO-1 viab inconclusive
C[C@@H]1CN([C@H](C)CO)C(=O)Cc2cc(NC(=O)c3ccncc3)ccc2O[C@@H]1CN(C)Cc1ccc(Oc2ccccc2)cc1	Hedgehog inh 73
CS(=O)(=O)N(CC(=O)Nc1ccc(Br)c(Cl)c1)c1ccc(F)c(Cl)c1	none (no result: YB-1 expr inh, Hedgehog inh)
O=C(CSC1CC(=O)N(c2ccc(Cl)cc2)C1=O)Nc1ccc(Cl)cc1 (centres undefined)	none (no result: YB-1 expr inh, PD-1 reverse act, Hedgehog inh)
C[C@@H]1CCCCO[C@@H](CN(C)Cc2ccc(C(=O)Nc3ccccc3N)cc2)[C@@H](C)CN([C@H](C)CO)C(=O)c2cc(NC(=O)Nc3cccc4ccccc34)ccc2O1	none (no result: Hedgehog inh)
C[C@H]1CN([C@@H](C)CO)C(=O)Cc2cc(NC(=O)CCCCCC(=O)Nc3ccccc3N)ccc2O[C@H]1CN(C)Cc1ccc(-c2ccccc2)cc1	NOMO-1 viab 142 (no result: Hedgehog inh)
COc1cc2c(cc1-c1coc3c4c(ccc3c1=O)OC(C)(C)C=C4)OCO2	NOMO-1 viab 87
Cc1noc(C)c1NC(=O)Nc1ccc2c(c1)C(=O)N([C@H](C)CO)C[C@@H](C)[C@@H](CN(C)Cc1ccc(Oc3ccccc3)cc1)O2	Hedgehog inh 67
CC(C)NC(=O)N(C)C[C@H]1Oc2ccc(NS(=O)(=O)c3ccccc3)cc2C(=O)N([C@H](C)CO)C[C@H]1C	none (no result: PD-1 reverse act)
CC(=O)N1CCN(c2ccc([N+](=O)[O-])c(NCc3cccnc3)c2)CC1	none (no result: YB-1 expr inh, Hedgehog inh)
C[C@H]1CN([C@@H](C)CO)C(=O)c2cc(NC(=O)Nc3ccc(C(F)(F)F)cc3)ccc2O[C@@H]1CN(C)Cc1ccc(C(F)(F)F)cc1	NOMO-1 viab 114, MITF inh 95 (no result: Hedgehog inh)
CC(=O)Oc1ccc2ccc3ccc(OC(C)=O)c4ccc1c2c34	NOMO-1 viab 126.8
COC(=O)c1c(-c2c(Cl)cccc2Cl)noc1NC(=O)NCc1ccccc1	NOMO-1 viab 104
Cc1nc(C2C(=O)c3ccc(O)c(O)c3OC2C(F)(F)F)cs1 (centres undefined)	NOMO-1 viab 107
N#Cc1cc2c(OCC(O)CN3CCN(C(c4ccccc4)c4ccccc4)CC3)cccc2[nH]1 (centres undefined)	NOMO-1 viab 116, Hedgehog inh 103, MITF inh 99 (no result: PD-1 reverse act)
C[C@H]1CN([C@@H](C)CO)C(=O)Cc2cc(NC(=O)Nc3ccc(F)cc3)ccc2O[C@H]1CN(C)Cc1ccccc1	none (no result: Hedgehog inh)
C[C@@H]1CN([C@H](C)CO)C(=O)Cc2cc(NC(=O)CCCCCC(=O)Nc3ccccc3N)ccc2O[C@H]1CN(C)Cc1ccc(Oc2ccccc2)cc1	NOMO-1 viab 125 (no result: Hedgehog inh)
COc1ccc(C(=O)Nc2ccc(C(O)(C(F)(F)F)C(F)(F)F)cc2)cc1	NOMO-1 viab 110, Hedgehog inh inconclusive
C[C@@H]1CN([C@H](C)CO)C(=O)Cc2cc(NC(=O)Nc3ccc(C(F)(F)F)cc3)ccc2O[C@@H]1CN(C)Cc1ccc(Cl)c(Cl)c1	none (no result: PD-1 reverse act)
C[C@@H]1CCCCO[C@H](CN(C)C(=O)NC2CCCCC2)[C@@H](C)CN([C@H](C)CO)C(=O)c2cc(NS(=O)(=O)c3cccs3)ccc2O1	none (no result: PD-1 reverse act)
C[C@@H]1CN([C@@H](C)CO)C(=O)c2cccc(NC(=O)c3nc4ccccc4s3)c2O[C@H]1CN(C)Cc1ccccc1	none (no result: PD-1 reverse act)
CC[C@]12CCCN3CCc4c(n(c5ccccc45)C(=O)C1)[C@@H]32	NOMO-1 viab 112
CC[C@]1(O)C[C@H]2CN(CCc3c([nH]c4ccccc34)[C@@](C(=O)OC)(c3cc4c(cc3OC)N(C=O)[C@H]3[C@@](O)(C(=O)OC)[C@H](OC(C)=O)[C@@]5(CC)C=CCN6CC[C@]43[C@@H]65)C2)C1	NOMO-1 viab 94, Hedgehog inh 71
O=C(O)CCSc1nc2ccccc2s1	MITF inh inconclusive (no result: YB-1 expr inh, PD-1 reverse act, Hedgehog inh)
Cc1cc(C(=O)O)ccc1NC(=O)CCCC(=O)O	none (no result: YB-1 expr inh, Hedgehog inh)
C[C@H]1CN([C@@H](C)CO)C(=O)c2cccc(NC(=O)C3CCCCC3)c2O[C@@H]1CN(C)Cc1ccc(Cl)c(Cl)c1	NOMO-1 viab 91
COc1ccc(S(=O)(=O)N(C)C[C@@H]2Oc3ccc(NC(=O)Nc4ccc5c(c4)OCO5)cc3CC(=O)N([C@H](C)CO)C[C@H]2C)cc1	none (no result: PD-1 reverse act)
C[C@@H]1CN([C@@H](C)CO)C(=O)CCCn2cc(nn2)CO[C@@H]1CN(C)S(=O)(=O)c1cccs1	none (no result: NOMO-1 viab, PD-1 reverse act, Hedgehog inh, MITF inh)
C[C@H]1CN([C@@H](C)CO)C(=O)c2cccc(NC(=O)C3CCCCC3)c2O[C@@H]1CN(C)Cc1ccc(C(F)(F)F)cc1	NOMO-1 viab 91
N#Cc1c(N)[nH]c(=S)c(C(N)=O)c1-c1cccc(Br)c1	NOMO-1 viab inconclusive, Hedgehog inh 106
C=CCN1C(=O)/C(=C/c2cn(C(C)CC)c3ccccc23)C(=O)NC1=S (centres undefined)	NOMO-1 viab 132 (no result: Hedgehog inh)
COc1ccc(C(Nc2cc(C)ccn2)c2ccc3ccc(C)nc3c2O)cc1 (centres undefined)	NOMO-1 viab 98.9 (no result: YB-1 expr inh, PD-1 reverse act, Hedgehog inh)
C[C@@H]1CN([C@@H](C)CO)C(=O)c2cc(NS(=O)(=O)c3ccc(F)cc3)ccc2O[C@@H]1CN(C)Cc1ccc(Cl)c(Cl)c1	NOMO-1 viab 110 (no result: Hedgehog inh)
C[C@H]1CN([C@@H](C)CO)C(=O)Cc2cc(NC(=O)Nc3ccc(F)cc3)ccc2O[C@@H]1CN(C)Cc1ccc(Oc2ccccc2)cc1	NOMO-1 viab 107.0
CCCSc1ccc2nc(NC(=O)OC)[nH]c2c1	NOMO-1 viab 118 (no result: PD-1 reverse act)
COc1cc(CC(C)C(C)Cc2ccc(O)c(OC)c2)ccc1O (centres undefined)	NOMO-1 viab 121.2
Cn1c(SCc2nc(-c3ccc(Cl)cc3)no2)nnc1-c1ccccc1	none (no result: YB-1 expr inh, PD-1 reverse act, Hedgehog inh)
